This is a sample that favours compounds with a hit; in the whole collection about 19% have one here.
IL-1B inflam inh: qHTS for Inhibitors of Inflammasome Signaling: IL-1-beta AlphaLISA Primary Screen | THP-1 LPS/ATP IL-1B secretion, AlphaLISA, 16 h; active compounds read low | activity change, % at 57.5 µM | 360,000 tested, 4.7% active | AID 743279, 2014; in the data active means activity change below about -50%; inconclusive means mostly about -30% to -49%
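THP-1 cells pretreated 1 hr with compounds (up to 57.5 uM final), then stimulated with LPS (250 ng/mL final) plus ATP (1.25 mM final); secreted IL-1B measured by AlphaLISA after 16 hr, decreased signal indicating inhibition.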
HT1080-NT tox: qHTS for induction of synthetic lethality in tumor cells producing 2HG: qHTS for the HT-1080-NT fibrosarcoma cell line. AID 686970, 2013. Potency, µM (series often up to 46.1 µM), for inactives: at the top dose activity, negative = less viability, hits mostly cytotoxic. 360,000 tested, 1.6% active. HT-1080-NT fibrosarcoma viability, CellTiter-Glo ATP luminescence, 48 h;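 further: NT is the 2HG producing partner of a matched IDH1 knockdown line; potency means the concentration at half of the fitted maximal effect; 0% = DMSO-treated cells and -100% = media-only wells without cells; nearly all actives have a fitted effect of over 55% in size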
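Toxicity toward the 2HG-producing NT line was scored as %Activity, normalised to DMSO and no-cell wells, from CellTiter-Glo luminescence after 48 hours' treatment.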
TDP1 cell CPT: qHTS for Inhibitors of human tyrosyl-DNA phosphodiesterase 1 (TDP1): qHTS in cells in presence of CPT | 420,000 tested, 12% active | AID 686979, 2013 | chicken DT40 Tdp1-/-;hTDP1 cells + 20 nM CPT, ATP luminescence, 48 h | Potency, µM (doses to about 46.2 µM), for the others: at the top dose activity change, negative = growth inhibition, most hits filed as inhibitors; further: potency means the concentration at half of the fitted maximal effect; nearly all actives have a fitted effect of over 55% in size
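Chicken DT40 Tdp1-/- cells complemented with human TDP1, 400 cells/well, exposed to compounds plus 20 nM camptothecin for at least 48 h at 37 C; viability read as ATP content by CellTiter-Glo luminescence.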
uPA surface inh: qHTS for Inhibitors of Cell Surface uPA Generation; cell surface uPA generation assay, qHTS; 330,000 tested, 0.31% active; Potency, µM (titrated, usually from 38.3 µM), inactives show at the top dose activity change, negative = inhibition, most hits filed as inhibitors; active means well fitted inhibition curve with a large enough effect; inconclusive means small, poorly fitted or top-dose-only effect; inactive means no such curve, though single readings can be large or run the other way; tested in mouse RAW 264.7 cells; further: potency means the concentration at half of the fitted maximal effect; nearly all actives have a fitted effect of over 55% in size
TDP1 cell noCPT: qHTS for Inhibitors of human tyrosyl-DNA phosphodiesterase 1 (TDP1): qHTS in cells in absence of CPT; AID 686978, 2013; Potency, µM (top dose mostly 46.2 µM), for inactives: top-dose activity change, negative = growth inhibition, actives largely listed as inhibitors; DT40 Tdp1-/- hTDP1 cells, no CPT, ATP luminescence, 48 h; 420,000 tested, 15% active; further: potency means the concentration at half of the fitted maximal effect; nearly all actives have a fitted effect of over 55% in size
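A cellular qHTS used chicken DT40 cells lacking endogenous Tdp1 but carrying stably transfected human TDP1. Compounds were applied without camptothecin, and cell growth kinetics were judged by ATP-dependent luminescence after ≥48 hr.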
HT1080 IDH1KD tx: qHTS for induction of synthetic lethality in tumor cells producing 2HG: qHTS for the HT-1080-IDH1KD cell line; HT-1080 IDH1 knockdown viability, ATP luminescence, 48 h; Potency, µM (titrated, usually from 46.1 µM), for the others: top-dose activity, negative = toxicity, actives largely listed as cytotoxic; 360,000 tested, 2% active; AID 686971, 2013;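 further: potency means the concentration at half of the fitted maximal effect; 0% = DMSO wells and -100% = cell-free medium wells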
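Assay cells: HT-1080 with IDH1 knockdown, 750 per well, RPMI/5% FBS. Exposure: 48 h at 37 °C following 2 h pre-incubation. Read: CellTiter-Glo luminescence; fitted concentration-response, curve class assigned.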
* marks the source's active call; other numbers are inactive results; ? = inconclusive; · = no result given; [ ] = dose if it differs, or a comment. Unless noted, the call rests on the fitted dose curve; in most records, active means well fitted curve in the direction sought with a large enough effect; inconclusive means small, poorly fitted or top-dose-only effect, or another doubt; inactive means no such curve, though single readings can be large; an effect the other way counts as inactive or inconclusive. Unless noted, on the % scale 0 is the no-effect control and ±100 the full control effect.

SMILES	IL-1B inflam inh	HT1080-NT tox	TDP1 cell CPT	uPA surface inh	TDP1 cell noCPT	HT1080 IDH1KD tx
CN(CC(=O)Nc1cccc(S(=O)(=O)N(C)C)c1)Cc1ccccc1	13.3	7.6%	-28.3%	3.0%	?	0.9%
CCCCCCCCN1C(=O)[C@H](CC(=O)NCC2CCCCC2)C[C@@]2(C(=O)OCC)CCC=C12	-25.3	?	16.4µM*	·	18.4µM*	?
N#C/C(=C1\SCC(c2ccccc2Cl)S1)n1ccnc1 (configuration not stated)	·	·	?	·	23.7µM*	·
CN(C)c1c2ccccc2nc2c(F)c(F)c(F)c(F)c12	-95.8*	-2.5%	23.1µM*	-15.2%	20.6µM*	-2.9%
S=c1[nH]c(-c2ccccc2)cn1/N=C/c1cccs1	30.7	7.1%	-97.2%	-1.2%	8.2µM*	-2.5%
COc1ccc(OC)c(N(CC(=O)Nc2cccnc2)S(=O)(=O)c2ccc(C)cc2)c1	0.2	?	16.4µM*	?	?	?
O=C(CCN=C1NS(=O)(=O)c2ccccc21)OCc1cccc(Cl)c1	11.2	-0.4%	-9.7%	-0.9%	?	3.2%
CCOc1ccc(NC(=S)NC(=O)/C=C/c2ccc(C)cc2)c([N+](=O)[O-])c1	-2.1	-17.6%	14.6µM*	-7.5%	13µM*	-20.3%
COc1cccc(-c2nc(CS(=O)(=O)CC(=O)NCCc3ccc(OC)cc3OC)c(C)o2)c1	?	-2.8%	18.4µM*	3.0%	23.1µM*	-20.2%
CCc1ccc(Nc2ncc3c(n2)CC(c2ccc(OC)cc2)CC3=O)cc1 (configuration not stated)	14.8	?	?	2.5%	16.4µM*	?
COc1cccc(-c2nn(-c3ccccc3)cc2/C=C\C(=O)c2cccs2)c1	-17.5	15.3%	-27.5%	-3.3%	-27.9%	7.4%
COc1ccc(-n2ccnc2SCC(=O)c2c(N)n(C3CC3)c(=O)[nH]c2=O)cc1	13.6	7.7%	-5.8%	·	0.6%	8.8%
Cc1ccc(C(=O)OCC(=O)Nc2sccc2C(N)=O)cc1NC(=O)c1ccco1	-5.2	-1.0%	?	1.9%	6.51µM*	-6.3%
O=C(Cc1ccc(NC(=O)N2CCSc3ncccc32)cc1)NCCc1ccccc1	·	·	?	·	-25.3%	·
Cn1c2ccccc2c2nnc(SCC(=O)NC3CCCC3)nc21	-0.4	7.0%	-1.9%	-0.1%	?	3.6%
COc1ccccc1CNC(=O)C1(NC(=O)Nc2ccc(C)cc2)CCCCC1	?	-7.5%	?	5.7%	?	-4.5%
COc1ccc(C(=O)Nc2ncc3c(n2)CC(C)CC3=O)cc1 (configuration not stated)	-13.3	9.8%	4.2%	3.9%	-7.5%	1.3%
Cc1cccc(C(=O)NCC2Cc3cc(F)cc(-c4cnccn4)c3O2)n1 (configuration not stated)	·	·	3.4%[9.04 µM]	·	?	·
O=c1c2ccccc2sn1-c1cc(S(=O)(=O)N2CCOCC2)ccc1N1CCCC1	-106.6*	?	5.8µM*	·	11.6µM*	?
Cc1[nH]n(C2=NCCS2)c(=O)c1N=Nc1cccc(C(F)(F)F)c1	197.7	?	3.66µM*	?	2.59µM*	?
Cc1cc2c(c(=O)o1)C(c1cccs1)C(C#N)=C(N)O2 (configuration not stated)	-63.1*	-0.9%	23.1µM*	-10.2%	18.4µM*	-2.0%
COCCOC(=O)c1[nH]c2c(c1C)C(=O)CC(c1cc(OC)ccc1OC)C2 (configuration not stated)	36.3	11.6µM*	2.91µM*	?	2.59µM*	11.6µM*
COc1ccc(CNC(=O)C[C@H]2C[C@H](C(=O)N(C(C)C)C(C)C)[C@@]3(C)c4[nH]c5cc(-c6ccco6)ccc5c4CCN3C2=O)cc1OC	-20.4	-17.7%	18.4µM*	?	?	-21.4%
O=C(Nc1cccc2c1CCCC2)C1CCN(c2nnnn2-c2ccccc2)CC1	13.1	7.6%	?	0.9%	16.4µM*	-2.8%
O=C(CC1C(=O)N(c2ccc(F)cc2)C(=O)N1Cc1ccc2c(c1)OCO2)Nc1ccc(Cl)cc1 (configuration not stated)	·	·	?	·	20.6µM*	·
SMILES	IL-1B inflam inh	HT1080-NT tox	TDP1 cell CPT	uPA surface inh	TDP1 cell noCPT	HT1080 IDH1KD tx
CC(NC(=O)C1CCN(S(=O)(=O)c2ccc3c(c2)oc(=O)n3C)CC1)c1ccccc1 (configuration not stated)	·	·	-24.5%	·	-28.6%	·
O=C(COc1ccccc1)NNC(=S)NC(=O)c1ccccc1	32.1	?	?	-11.4%	?	-4.3%
Cc1cccc(N2CCN(C(=O)COc3cccc4c3OC(C)(C)C4)CC2)c1C	9.7	-21.2%	?	3.3%	?	-23.1%
S=c1[nH]cc(-c2ccccc2)[nH]1	-24.5	-8.6%	-2.0%	3.2%	-11.3%	0.3%
CC(=O)NC(CSC(CC(=O)c1ccco1)c1ccc(C)cc1)C(=O)O (configuration not stated)	-1.3	7.2%	?	?	16.4µM*	-18.0%
Oc1ccc2ccccc2c1CN1CCCC1	27.4	-23.7%	1.3%	-9.0%	-13.8%	-19.4%
O=C(Oc1c(CN2CCOCC2)cc(Cl)c2cccnc12)c1ccc(F)cc1	35.8	?	4.61µM*	-15.7%	5.17µM*	?
COC(=O)c1ccc(NC(=O)Cn2c(=O)oc3ccccc32)cc1	·	·	-14.2%	·	-5.5%	·
Cc1ccc2nc(/C(C#N)=C/c3ccccc3C(=O)O)[nH]c2c1	28.9	3.7%	24.2%	3.9%	3.0%	0.9%
Cc1ccc(NS(=O)(=O)c2csc(C(N)=O)c2)cc1C	32.0	-6.2%	?	2.0%	20.6µM*	-5.2%
Cc1ccc(C(=O)OCC(=O)Nc2cc(F)ccc2F)cc1NC(=O)c1ccco1	6.5	-4.3%	-0.7%	0.4%	-27.0%	-0.9%
O=C(NC(=S)NCCC1=CCCCC1)c1ccccc1Br	64.1	-16.5%	?	2.9%	16.4µM*	-14.8%
Cc1ccc(CNCc2ccccc2Cl)cc1	-6.1	13.8%	-3.0%	2.8%	?	3.5%
CCOc1ccccc1N(C)C(=O)c1nn(-c2ccc(OC)cc2OC)c(=O)c2ccccc12	12.0	12.1%	-28.9%	-0.8%	?	12.9%

Screens deposited in PubChem by National Center for Advancing Translational Sciences (NCATS).
